# Source: the supplement of paper PMC6555819
# Columns and labels:
# Assay in all cases: PBM binding z-score (relative to random genomic background probes); higher = stronger binding; sequences stand for … in GC…GCGATTGACAGCGTAGAATGAAGG
# [1] = tested on: FXR:RXRa (NR concentration 270 nM, RXRa partner concentration 90 nM)
# Summary of the method: (§1)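 Ligand-free nuclear receptor dimers were bound for 1 h to custom Agilent 4×180K protein-binding microarrays. Detection used antibodies against each partner (one per run). Binding z-scores rest on regression-normalized fluorescence, with random background probes as the reference.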
# [2] = tested on: LXRa:RXRa (NR concentration 270 nM, RXRa partner concentration 90 nM)
# Summary of the method: as §1
# [3] = tested on: LXRa homodimer (NR concentration 270 nM)
# Summary of the method: as §1
# [4] = tested on: LXRb:RXRa (NR concentration 270 nM, RXRa partner concentration 90 nM)
# Summary of the method: as §1
# [5] = tested on: LXRb homodimer (NR concentration 270 nM)
# Summary of the method: as §1
# [6] = tested on: PPARa:RXRa (NR concentration 270 nM, RXRa partner concentration 90 nM)
# Summary of the method: as §1
# [7] = tested on: PPARg:RXRa (NR concentration 180 nM, RXRa partner concentration 90 nM)
# Summary of the method: as §1
# [8] = tested on: PPARg:RXRa 270nM:90nM, anti-RXR (NR concentration 270 nM, RXRa partner concentration 90 nM)
# Summary of the method: as §1
# [9] = tested on: PPARg:RXRa 30nM:10nM, anti-RXR (NR concentration 30 nM, RXRa partner concentration 10 nM)
# Summary of the method: as §1
# [10] = tested on: PPARg:RXRa 90nM:30nM, anti-RXR (NR concentration 90 nM, RXRa partner concentration 30 nM)
# Summary of the method: as §1
sequence,measurement,setting,value
TCATATAGGTAAATGTTAGGTGAAAGTCCGATCT,PBM binding z-score,[1],1.64
same,PBM binding z-score,[2],1.44
same,PBM binding z-score,[3],0.543
same,PBM binding z-score,[4],1.22
same,PBM binding z-score,[5],0.304
same,PBM binding z-score,[6],1.64
same,PBM binding z-score,[7],1.04
same,PBM binding z-score,[8],2.53
same,PBM binding z-score,[9],4.07
same,PBM binding z-score,[10],3.22
GTACCAAGGGGAATAGGTCGTTGATGAGTAGGCG,PBM binding z-score,[1],-0.0504
same,PBM binding z-score,[2],0.00136
same,PBM binding z-score,[3],-0.0435
same,PBM binding z-score,[4],0.269
same,PBM binding z-score,[5],-0.418
same,PBM binding z-score,[6],1.3
same,PBM binding z-score,[7],0.915
same,PBM binding z-score,[8],1.15
same,PBM binding z-score,[9],0.0532
same,PBM binding z-score,[10],0.835
AATACAGGGTCTTCGTAGGCCAGAGTACGCACAG,PBM binding z-score,[1],-0.0491
same,PBM binding z-score,[2],0.0766
same,PBM binding z-score,[3],-0.419
same,PBM binding z-score,[4],-0.205
same,PBM binding z-score,[5],-0.311
same,PBM binding z-score,[6],0.156
same,PBM binding z-score,[7],0.75
same,PBM binding z-score,[8],0.174
same,PBM binding z-score,[9],0.334
same,PBM binding z-score,[10],0.137
TTACCAAGGTGAAAGGTAGTTGATGCACGCCTTG,PBM binding z-score,[1],0.796
same,PBM binding z-score,[2],0.851
same,PBM binding z-score,[3],-0.137
same,PBM binding z-score,[4],0.456
same,PBM binding z-score,[5],-0.64
same,PBM binding z-score,[6],2.7
same,PBM binding z-score,[7],3.76
same,PBM binding z-score,[8],4.56
same,PBM binding z-score,[9],2.81
same,PBM binding z-score,[10],4.51
TATACAGGGTCAAAAGCCAGAGTACGAATGTCGA,PBM binding z-score,[1],5.93
same,PBM binding z-score,[2],5.72
same,PBM binding z-score,[3],1.74
same,PBM binding z-score,[4],4.3
same,PBM binding z-score,[5],2.65
same,PBM binding z-score,[6],5.48
same,PBM binding z-score,[7],6.57
same,PBM binding z-score,[8],6.01
same,PBM binding z-score,[9],3.42
same,PBM binding z-score,[10],5.08
AATACAGGGTCATCGTAGGCCACAGTACGCACAG,PBM binding z-score,[1],7.48
same,PBM binding z-score,[2],6.72
same,PBM binding z-score,[3],3.33
same,PBM binding z-score,[4],4.97
same,PBM binding z-score,[5],1.33
same,PBM binding z-score,[6],5.98
same,PBM binding z-score,[7],7.16
same,PBM binding z-score,[8],6.32
same,PBM binding z-score,[9],2.8
same,PBM binding z-score,[10],5.05
TCTATTAGTTGATTAGTGCAACCGAAACAGCGGA,PBM binding z-score,[1],0.567
same,PBM binding z-score,[2],0.676
same,PBM binding z-score,[3],0.422
same,PBM binding z-score,[4],0.608
same,PBM binding z-score,[5],0.403
same,PBM binding z-score,[6],0.779
same,PBM binding z-score,[7],-0.179
same,PBM binding z-score,[8],2.12
same,PBM binding z-score,[9],3.55
same,PBM binding z-score,[10],2.78
GCCTATAGGTAATACAAGGTGAAAGTCCGATTGT,PBM binding z-score,[1],2.26
same,PBM binding z-score,[2],2.68
same,PBM binding z-score,[3],-0.0258
same,PBM binding z-score,[4],0.783
same,PBM binding z-score,[5],-0.465
same,PBM binding z-score,[6],1.28
same,PBM binding z-score,[7],0.667
same,PBM binding z-score,[8],0.826
same,PBM binding z-score,[9],0.0563
same,PBM binding z-score,[10],0.57
TCGAGTAGGTTACCAATGGGGCATTTAGCTTTCT,PBM binding z-score,[1],0.00953
same,PBM binding z-score,[2],1.35
same,PBM binding z-score,[3],-0.662
same,PBM binding z-score,[4],1.09
same,PBM binding z-score,[5],-0.721
same,PBM binding z-score,[6],1.22
same,PBM binding z-score,[7],0.144
same,PBM binding z-score,[8],1.33
same,PBM binding z-score,[9],1.33
same,PBM binding z-score,[10],1.2
TCTGCTAGGTCCACGATGGTCAGCTAATCTGCTA,PBM binding z-score,[1],-0.34
same,PBM binding z-score,[2],-0.399
same,PBM binding z-score,[3],-0.522
same,PBM binding z-score,[4],-0.79
same,PBM binding z-score,[5],-0.988
same,PBM binding z-score,[6],-0.24
same,PBM binding z-score,[7],-0.332
same,PBM binding z-score,[8],0.324
same,PBM binding z-score,[9],1.16
same,PBM binding z-score,[10],0.768
CCTATCAGTTGACCATAAGGGCAACCGAAGCTCG,PBM binding z-score,[1],0.965
same,PBM binding z-score,[2],0.314
same,PBM binding z-score,[3],0.218
same,PBM binding z-score,[4],0.583
same,PBM binding z-score,[5],0.56
same,PBM binding z-score,[6],0.693
same,PBM binding z-score,[7],0.456
same,PBM binding z-score,[8],0.233
same,PBM binding z-score,[9],-0.0186
same,PBM binding z-score,[10],0.0779
TCGAGTAGGTTAGTCGCGGCATTCAGCCAACATA,PBM binding z-score,[1],-0.279
same,PBM binding z-score,[2],-0.139
same,PBM binding z-score,[3],-0.606
same,PBM binding z-score,[4],-0.576
same,PBM binding z-score,[5],-1.32
same,PBM binding z-score,[6],0.228
same,PBM binding z-score,[7],-0.37
same,PBM binding z-score,[8],0.565
same,PBM binding z-score,[9],1.03
same,PBM binding z-score,[10],0.9
CCGAGTAGGTTATGGGGCATTCAAGCAACGGTGA,PBM binding z-score,[1],0.071
same,PBM binding z-score,[2],0.506
same,PBM binding z-score,[3],-0.128
same,PBM binding z-score,[4],0.732
same,PBM binding z-score,[5],0.278
same,PBM binding z-score,[6],2.1
same,PBM binding z-score,[7],3.82
same,PBM binding z-score,[8],4.64
same,PBM binding z-score,[9],2.45
same,PBM binding z-score,[10],4.67
TGAATGGGGTTATAAGATCAGGGAACGTTGCAAA,PBM binding z-score,[1],3.48
same,PBM binding z-score,[2],2.4
same,PBM binding z-score,[3],0.471
same,PBM binding z-score,[4],4
same,PBM binding z-score,[5],2
same,PBM binding z-score,[6],4.74
same,PBM binding z-score,[7],3.24
same,PBM binding z-score,[8],3.32
same,PBM binding z-score,[9],1.77
same,PBM binding z-score,[10],2.79
TAGCCTAGGTCAGATCAGGCCAGTATACGCTATA,PBM binding z-score,[1],2.57
same,PBM binding z-score,[2],1.55
same,PBM binding z-score,[3],-0.196
same,PBM binding z-score,[4],0.898
same,PBM binding z-score,[5],-0.239
same,PBM binding z-score,[6],1.69
same,PBM binding z-score,[7],0.794
same,PBM binding z-score,[8],0.923
same,PBM binding z-score,[9],0.0567
same,PBM binding z-score,[10],0.604
GCCTACGGGTCAAAGGTTATAGCATGAATAGAAT,PBM binding z-score,[1],7.04
same,PBM binding z-score,[2],5.56
same,PBM binding z-score,[3],0.447
same,PBM binding z-score,[4],5.59
same,PBM binding z-score,[5],-0.175
same,PBM binding z-score,[6],6.6
same,PBM binding z-score,[7],10.4
same,PBM binding z-score,[8],8.66
same,PBM binding z-score,[9],7.8
same,PBM binding z-score,[10],9.24
ACAGACATGTGATGAAGGTAACTCAGGCTATCAT,PBM binding z-score,[1],0.000592
same,PBM binding z-score,[2],-0.0384
same,PBM binding z-score,[3],-0.258
same,PBM binding z-score,[4],-0.35
same,PBM binding z-score,[5],-0.283
same,PBM binding z-score,[6],-0.131
same,PBM binding z-score,[7],0.611
same,PBM binding z-score,[8],-0.0726
same,PBM binding z-score,[9],-0.0978
same,PBM binding z-score,[10],0.0328
CCTACTGGGCTAAGGTCATTGATCAGTCAAAGCA,PBM binding z-score,[1],3.85
same,PBM binding z-score,[2],3.94
same,PBM binding z-score,[3],1.87
same,PBM binding z-score,[4],3.49
same,PBM binding z-score,[5],-0.0794
same,PBM binding z-score,[6],4.26
same,PBM binding z-score,[7],3.54
same,PBM binding z-score,[8],4.28
same,PBM binding z-score,[9],1.41
same,PBM binding z-score,[10],3.47
TCGAGTAGGTTAGGGGAATTCAGAATGGCGTCGA,PBM binding z-score,[1],-0.0318
same,PBM binding z-score,[2],-0.209
same,PBM binding z-score,[3],-0.147
same,PBM binding z-score,[4],0.224
same,PBM binding z-score,[5],-0.435
same,PBM binding z-score,[6],0.565
same,PBM binding z-score,[7],0.159
same,PBM binding z-score,[8],1.02
same,PBM binding z-score,[9],1.11
same,PBM binding z-score,[10],1.18
CCGACTGGGGCAAGGGTACCATAACGCACAGCCA,PBM binding z-score,[1],-0.555
same,PBM binding z-score,[2],-0.391
same,PBM binding z-score,[3],-0.264
same,PBM binding z-score,[4],-0.192
same,PBM binding z-score,[5],-1.39
same,PBM binding z-score,[6],1.5
same,PBM binding z-score,[7],4.24
same,PBM binding z-score,[8],4.92
same,PBM binding z-score,[9],2.6
same,PBM binding z-score,[10],4.6
ACTAGCAGACCAAGTTTGGGTCACTCAAACAAAG,PBM binding z-score,[1],-0.0358
same,PBM binding z-score,[2],-0.0494
same,PBM binding z-score,[3],-0.696
same,PBM binding z-score,[4],0.808
same,PBM binding z-score,[5],-0.744
same,PBM binding z-score,[6],1.32
same,PBM binding z-score,[7],-0.0128
same,PBM binding z-score,[8],0.182
same,PBM binding z-score,[9],-0.186
same,PBM binding z-score,[10],0.531
TCAGACAGGTGAAGGTGACTCAGGTACGCAGTCG,PBM binding z-score,[1],0.795
same,PBM binding z-score,[2],0.409
same,PBM binding z-score,[3],-0.133
same,PBM binding z-score,[4],0.864
same,PBM binding z-score,[5],0.128
same,PBM binding z-score,[6],1.58
same,PBM binding z-score,[7],0.781
same,PBM binding z-score,[8],2.13
same,PBM binding z-score,[9],3.51
same,PBM binding z-score,[10],2.83
CCAGACAGGTGAAAGCTAACTCAGTCTGGTACGC,PBM binding z-score,[1],-0.364
same,PBM binding z-score,[2],-0.206
same,PBM binding z-score,[3],-0.559
same,PBM binding z-score,[4],-0.0941
same,PBM binding z-score,[5],-0.593
same,PBM binding z-score,[6],0.302
same,PBM binding z-score,[7],0.368
same,PBM binding z-score,[8],-0.0659
same,PBM binding z-score,[9],-0.35
same,PBM binding z-score,[10],-0.285
